Experimental data published in PubChem BioAssay (Tox21).
Inconclusive results are not listed. Calls of active or inactive are those of the source. Unless noted, calls follow the shape of the full dose curve.

How the values were obtained:
[1] = qHTS assay to identify small molecule agonists of the sonic hedgehog signaling (Shh) pathway (AID 1259368);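 also: NIH/3T3-derived 3T3Gli1-Luc cells carrying a stable Gli1-driven firefly luciferase reporter; series mostly up to about 92 µM; nearly all actives have a fitted effect of over 15% in size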
Summary of the method: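 Stable NIH/3T3 Gli1-Luc reporter clone; 24 hr cpd exposure after a 4 hr settling period; luminescence endpoint.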

[2] = qHTS assay to identify small molecule antagonists of the sonic hedgehog signaling (Shh) pathway (AID 1259369); also: nearly all actives have a fitted effect of over 45% in size; also: potency is read from the fitted curve at half-maximal effect
Summary of the method: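 Gli1 transcriptional reporter (firefly Luc) in NIH/3T3 background, conditioned-medium activated. 24hr exposure, luminescence endpoint.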

[3] = target: Estrogen receptor beta (Homo sapiens) (UniProt Q92731); experiment: qHTS assay to identify small molecule agonists of the estrogen receptor beta (ER-beta) signaling pathway (AID 1259377; active = well fitted activation curve with a large enough effect in the signal ratio in the repeat runs, not every such curve was filed as active; the % refers to the signal ratio)
Sequence of Estrogen receptor beta (Homo sapiens) (Q92731 whole entry, looked up): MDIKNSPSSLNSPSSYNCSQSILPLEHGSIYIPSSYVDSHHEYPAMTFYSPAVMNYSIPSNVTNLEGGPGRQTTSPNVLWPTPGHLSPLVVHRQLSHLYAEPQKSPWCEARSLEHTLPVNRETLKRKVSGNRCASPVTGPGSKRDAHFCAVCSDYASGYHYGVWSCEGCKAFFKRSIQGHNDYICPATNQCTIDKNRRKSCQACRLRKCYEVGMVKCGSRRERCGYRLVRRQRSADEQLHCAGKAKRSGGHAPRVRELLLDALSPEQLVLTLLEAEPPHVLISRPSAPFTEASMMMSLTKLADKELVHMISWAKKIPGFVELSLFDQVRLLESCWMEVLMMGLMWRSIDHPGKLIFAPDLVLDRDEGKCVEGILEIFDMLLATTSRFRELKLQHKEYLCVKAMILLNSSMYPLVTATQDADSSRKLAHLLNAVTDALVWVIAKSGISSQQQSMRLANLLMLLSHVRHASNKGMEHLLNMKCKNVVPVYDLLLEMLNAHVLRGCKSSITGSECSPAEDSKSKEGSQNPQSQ
Summary of the method: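 A UAS-controlled beta-lactamase reporter in ER-beta-UAS-bla HEK293T cells reports receptor activation. Compounds act for 16 hr at 37C in 2% charcoal-stripped serum, and a FRET substrate is read by fluorescence after 2 hours.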

[4] = target: Estrogen receptor beta (Homo sapiens) (UniProt Q92731); experiment: qHTS assay to identify small molecule antagonists of the estrogen receptor beta (ER-beta) signaling pathway (AID 1259378; active = well fitted inhibition curve with a large enough effect in the signal ratio in the repeat runs, not every such curve was filed as active; the % refers to the signal ratio; also: potency is read from the fitted curve at half-maximal effect)
Summary of the method: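 Antagonist mode: compounds added to beta-lactamase reporter HEK293T ER-beta-UAS cells stimulated with E2 (1nM final), 16 hr at 37C. LiveBLAzer B/G FRET substrate, 2 hours room temperature, fluorescence read-out.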

[5] = qHTS assay to identify small molecule agonists of the androgen receptor (AR) signaling pathway in the presence of an antagonist - cell viability counter screen (AID 1259379; active = well fitted curve in the direction sought with a large enough effect in the repeat runs; an effect the other way counts as inactive or inconclusive; also: nearly all actives have a fitted effect of over 25% in size; also: potency is read from the fitted curve at half-maximal effect)
Summary of the method: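 Counter screen for cell viability run in parallel with the AR agonist-mode luciferase assay. MDA-kb2 cells were co-treated with nilutamide (3.0uM final) and compounds, then incubated 16 hr at 37C, and CellTiter-Fluor fluorescence was measured.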

[6] = qHTS assay to identify small molecule agonists of the estrogen receptor beta (ER-beta) signaling pathway - cell viability counter screen (AID 1259380; active = well fitted curve in the direction sought with a large enough effect in the repeat runs; an effect the other way counts as inactive or inconclusive; also: nearly all actives have a fitted effect of over 30% in size; also: potency is read from the fitted curve at half-maximal effect)
Summary of the method: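 In this qHTS counter screen, HEK293T cells carrying an ER-beta/UAS beta-lactamase reporter, grown in 2% charcoal-stripped FBS, received compound for 16 hr; ATP-based CellTiter-Glo luminescence was then read after 30 min at room temperature.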

[7] = target: Androgen receptor (Homo sapiens) (UniProt P10275); experiment: qHTS assay to identify small molecule agonists of the androgen receptor (AR) signaling pathway in the presence of an antagonist (AID 1259381); also: nearly all actives have a fitted effect of over 15% in size
Sequence of Androgen receptor (Homo sapiens) (P10275 whole entry, looked up): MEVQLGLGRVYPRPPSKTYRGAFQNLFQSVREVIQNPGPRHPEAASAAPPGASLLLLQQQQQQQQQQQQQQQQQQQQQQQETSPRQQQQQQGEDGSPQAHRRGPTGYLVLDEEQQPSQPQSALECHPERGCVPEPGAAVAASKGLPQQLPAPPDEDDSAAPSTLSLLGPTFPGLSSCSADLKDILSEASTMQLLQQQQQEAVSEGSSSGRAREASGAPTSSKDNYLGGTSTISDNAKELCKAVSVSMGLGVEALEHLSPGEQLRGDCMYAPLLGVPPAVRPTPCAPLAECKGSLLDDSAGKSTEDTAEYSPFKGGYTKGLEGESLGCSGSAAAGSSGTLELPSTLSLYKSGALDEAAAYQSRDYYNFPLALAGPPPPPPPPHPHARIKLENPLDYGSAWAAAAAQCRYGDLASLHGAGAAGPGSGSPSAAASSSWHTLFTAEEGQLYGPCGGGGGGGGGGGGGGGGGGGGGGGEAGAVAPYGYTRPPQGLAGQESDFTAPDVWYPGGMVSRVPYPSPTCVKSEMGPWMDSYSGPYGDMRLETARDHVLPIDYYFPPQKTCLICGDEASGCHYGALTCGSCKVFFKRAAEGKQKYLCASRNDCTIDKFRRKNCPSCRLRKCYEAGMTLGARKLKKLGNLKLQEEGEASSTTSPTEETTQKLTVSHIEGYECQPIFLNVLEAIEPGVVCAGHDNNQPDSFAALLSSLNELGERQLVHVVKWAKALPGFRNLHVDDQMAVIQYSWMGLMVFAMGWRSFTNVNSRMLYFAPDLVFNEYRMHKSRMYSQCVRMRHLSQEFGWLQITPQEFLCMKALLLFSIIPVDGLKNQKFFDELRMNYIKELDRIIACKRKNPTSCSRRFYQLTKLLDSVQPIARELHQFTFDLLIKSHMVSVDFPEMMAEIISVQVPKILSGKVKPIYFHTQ
Summary of the method: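 AR antagonist background: nilutamide 3.0uM final. Cell line: MDA-kb2, MMTV-driven luciferase, responsive to both AR and GR. Exposure 16hr, 37C, no CO2; ONE-Glo luminescence.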

[8] = qHTS assay to identify small molecule antagonists of the estrogen receptor beta (ER-beta) signaling pathway - cell viability counter screen (AID 1259382; active = well fitted curve in the direction sought with a large enough effect in the repeat runs; an effect the other way counts as inactive or inconclusive;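 also: HEK293T cells carrying ER-beta-UAS-bla reporter stimulated with estradiol; series mostly up to about 92 µM; nearly all actives have a fitted effect of over 55% in size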)
Summary of the method: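 HEK293T ER-beta-UAS-bla, 2% charcoal-stripped FBS; compounds + 1nM E2 16 hr 37C; CellTiter-Glo luminescence, 30 min RT.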

[9] = target: Estrogen receptor (Homo sapiens) (UniProt P03372); experiment: qHTS assay to identify small molecule agonists of the estrogen receptor alpha (ER-alpha) signaling pathway in the presence of an antagonist (AID 1259383); also: nearly all actives have a fitted effect of over 15% in size; also: potency is read from the fitted curve at half-maximal effect; as to activation: top concentration of the series differs between compounds
Sequence of Estrogen receptor (Homo sapiens) (P03372 whole entry, looked up): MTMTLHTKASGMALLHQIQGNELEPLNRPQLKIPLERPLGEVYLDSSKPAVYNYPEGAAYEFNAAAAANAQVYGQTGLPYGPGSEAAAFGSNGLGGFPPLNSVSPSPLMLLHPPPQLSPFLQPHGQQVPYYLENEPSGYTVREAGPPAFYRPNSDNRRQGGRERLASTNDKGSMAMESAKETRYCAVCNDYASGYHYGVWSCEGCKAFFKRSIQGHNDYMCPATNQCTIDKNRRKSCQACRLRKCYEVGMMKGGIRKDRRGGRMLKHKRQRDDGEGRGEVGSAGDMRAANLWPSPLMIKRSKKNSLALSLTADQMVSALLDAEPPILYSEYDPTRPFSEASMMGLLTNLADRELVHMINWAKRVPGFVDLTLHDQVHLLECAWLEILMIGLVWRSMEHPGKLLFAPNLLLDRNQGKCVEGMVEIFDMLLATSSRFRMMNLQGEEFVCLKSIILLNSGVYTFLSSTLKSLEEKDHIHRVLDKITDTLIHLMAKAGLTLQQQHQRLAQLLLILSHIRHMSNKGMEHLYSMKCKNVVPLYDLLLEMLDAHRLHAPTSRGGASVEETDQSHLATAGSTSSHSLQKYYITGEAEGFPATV
Summary of the method: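 ER-alpha agonism measured under antagonist challenge: 10.0nM ICI-182,780 (final) plus compound, 15 concentrations, 22hr, VM7Luc4E2 ERE-luciferase cells. Read by luminescence.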

[10] = qHTS assay to identify small molecule agonists or antagonists of the thyroid stimulating hormone receptor (TSHR) signaling pathway - wild type cell line counter screen (AID 1259384)
Summary of the method: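 Counter screen in untransfected Hek293: compounds (15-point titration, triplicate) plus phosphodiesterase inhibitor Ro20-1724 added after 18 h plating; 30 min RT. Intracellular cAMP via competitive d2/cryptate immunoassay, 1 h incubation.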

[11] = target: Thyrotropin receptor (Homo sapiens) (UniProt P16473); experiment: qHTS assay to identify small molecule antagonists of the thyroid stimulating hormone receptor (TSHR) signaling pathway (AID 1259385); also: nearly all actives have a fitted effect of over 20% in size; also: potency is read from the fitted curve at half-maximal effect
Sequence of Thyrotropin receptor (Homo sapiens) (P16473 whole entry, looked up): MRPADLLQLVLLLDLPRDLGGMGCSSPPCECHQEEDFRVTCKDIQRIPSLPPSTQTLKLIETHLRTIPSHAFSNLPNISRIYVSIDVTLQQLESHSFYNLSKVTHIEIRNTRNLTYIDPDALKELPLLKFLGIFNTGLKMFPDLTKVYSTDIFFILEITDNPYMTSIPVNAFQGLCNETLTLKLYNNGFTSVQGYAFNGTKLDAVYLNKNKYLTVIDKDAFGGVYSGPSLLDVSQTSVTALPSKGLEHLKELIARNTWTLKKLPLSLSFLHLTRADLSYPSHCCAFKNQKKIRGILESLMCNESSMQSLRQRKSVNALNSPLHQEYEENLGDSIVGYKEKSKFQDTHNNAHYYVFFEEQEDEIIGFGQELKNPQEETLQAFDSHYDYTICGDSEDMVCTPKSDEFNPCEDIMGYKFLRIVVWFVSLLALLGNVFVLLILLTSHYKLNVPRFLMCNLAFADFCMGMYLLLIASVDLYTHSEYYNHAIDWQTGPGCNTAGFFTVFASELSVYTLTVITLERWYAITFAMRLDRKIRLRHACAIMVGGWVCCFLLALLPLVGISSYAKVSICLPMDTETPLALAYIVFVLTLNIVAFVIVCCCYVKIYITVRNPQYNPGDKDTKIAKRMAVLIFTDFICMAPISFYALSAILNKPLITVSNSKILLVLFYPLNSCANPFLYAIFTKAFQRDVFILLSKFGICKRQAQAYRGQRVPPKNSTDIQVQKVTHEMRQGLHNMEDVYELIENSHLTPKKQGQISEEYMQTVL
Summary of the method: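 Antagonist mode: compound-treated TSHR-expressing HEK293 cells were stimulated with 1.5 ng/mL TSH (final) in presence of Ro20-1724 for 30 min at RT. HTRF cAMP detection after 1 h; each compound tested at 15 concentrations, triplicate.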

[12] = qHTS assay to identify small molecule agonists of the estrogen receptor alpha (ER-alpha) signaling pathway in the presence of an antagonist - cell viability counter screen (AID 1259386; active = well fitted curve in the direction sought with a large enough effect in the repeat runs; an effect the other way counts as inactive or inconclusive;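 also: cells exposed to compounds for 22 h at 37 °C before the viability read; nearly all actives have a fitted effect of over 30% in size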; also: potency is read from the fitted curve at half-maximal effect)
Summary of the method: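 Steps: 5-day stripped-FBS culture; seed and incubate 24hr; add ICI-182,780 (10.0nM final); pin 15-point compound titration; incubate 22hr at 37C; add CellTiter-Fluor at 21hr; read fluorescence.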

[13] = target: Progesterone receptor (Homo sapiens) (UniProt P06401); experiment: qHTS assay to identify small molecule agonists of the progesterone receptor (PR) signaling pathway (AID 1346784); also: nearly all actives have a fitted effect of over 30% in size; also: potency is read from the fitted curve at half-maximal effect
Sequence of Progesterone receptor (Homo sapiens) (P06401 whole entry, looked up): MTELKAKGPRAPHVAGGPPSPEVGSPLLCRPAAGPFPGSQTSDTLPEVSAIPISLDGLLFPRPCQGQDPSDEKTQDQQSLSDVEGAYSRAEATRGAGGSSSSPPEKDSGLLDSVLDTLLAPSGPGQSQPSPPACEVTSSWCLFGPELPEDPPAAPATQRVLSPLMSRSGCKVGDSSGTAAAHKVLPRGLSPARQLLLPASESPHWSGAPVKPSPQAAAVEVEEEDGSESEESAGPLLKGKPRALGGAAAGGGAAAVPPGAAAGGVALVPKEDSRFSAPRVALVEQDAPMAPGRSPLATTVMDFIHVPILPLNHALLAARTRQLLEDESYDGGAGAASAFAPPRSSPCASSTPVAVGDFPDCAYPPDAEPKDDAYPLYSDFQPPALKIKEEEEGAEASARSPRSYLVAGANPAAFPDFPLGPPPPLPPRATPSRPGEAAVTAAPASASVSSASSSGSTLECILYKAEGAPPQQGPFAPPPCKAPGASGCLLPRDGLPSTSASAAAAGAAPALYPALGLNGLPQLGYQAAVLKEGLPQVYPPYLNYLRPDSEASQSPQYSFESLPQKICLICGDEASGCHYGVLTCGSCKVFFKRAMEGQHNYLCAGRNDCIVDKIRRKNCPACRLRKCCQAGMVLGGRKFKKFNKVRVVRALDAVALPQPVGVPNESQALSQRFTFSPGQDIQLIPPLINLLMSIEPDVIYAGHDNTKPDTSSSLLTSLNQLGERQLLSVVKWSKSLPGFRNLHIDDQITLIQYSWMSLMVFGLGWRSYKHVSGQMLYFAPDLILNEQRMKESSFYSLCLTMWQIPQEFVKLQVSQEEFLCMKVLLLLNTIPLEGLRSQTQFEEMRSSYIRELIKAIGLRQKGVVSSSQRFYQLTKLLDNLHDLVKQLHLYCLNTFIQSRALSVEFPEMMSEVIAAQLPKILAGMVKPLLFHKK
Summary of the method: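 Agonist mode, quantitative HTS format in a HEK 293T line expressing a UAS-controlled beta-lactamase reporter; 16 hr compound exposure at 37C in 2% charcoal-stripped FBS, then LiveBLAzer B/G FRET fluorescence.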

[14] = target: Progesterone receptor (Homo sapiens) (UniProt P06401); experiment: qHTS assay to identify small molecule antagonists of the progesterone receptor (PR) signaling pathway (AID 1346795; active = well fitted inhibition curve with a large enough effect in the signal ratio in the repeat runs, not every such curve was filed as active; the % refers to the signal ratio; also: potency is read from the fitted curve at half-maximal effect)
Summary of the method: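 HEK293T PR-UAS-bla reporter cells in charcoal-stripped serum (2%) received compound after a 6 hr settling period, followed by R5020 agonist at 1 nM final; 16 hr incubation preceded the FRET substrate step and fluorescence measurement.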

[15] = qHTS assay to identify small molecule antagonists of the progesterone receptor (PR) signaling pathway - cell viability counter screen (AID 1346798; active = well fitted curve in the direction sought with a large enough effect in the repeat runs; an effect the other way counts as inactive or inconclusive; also: series mostly up to about 92 µM; nearly all actives have a fitted effect of over 50% in size)
Summary of the method: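 Same-well multiplex: after 16 hr at 37C with compound and R5020 stimulation, HEK293T cells carrying a UAS-bla reporter received LiveBLAzer substrate (2 hr RT), then CellTiter-Glo (30 min RT) for luminescent viability.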

[16] = qHTS assay to identify small molecule agonists of the progesterone receptor (PR) signaling pathway - cell viability counter screen (AID 1346799); also: nearly all actives have a fitted effect of over 45% in size
Summary of the method: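 Counter screen for cytotoxicity: compound-treated PR-UAS-bla HEK293T cells (16 hr, 37C, 5% CO2) were assayed with CellTiter-Glo, luminescence measured after 30 min at room temperature.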

[17] = qHTS assay to identify small molecule antagonists of the TGF-beta/Smad signaling pathway - cell viability counter screen (AID 1346824; active = well fitted curve in the direction sought with a large enough effect in the repeat runs; an effect the other way counts as inactive or inconclusive; also: nearly all actives have a fitted effect of over 50% in size)
Summary of the method: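 Cytotoxicity counter-screen run in the same wells as the beta-lactamase Smad reporter read: CellTiter-Glo luminescence after 30 min at room temperature. HEK 293T SBE-bla cells had 5 hr compound exposure at 37 C with TGF-beta1 (0.25 ng/mL stock).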

[18] = qHTS assay to identify small molecule agonists of the TGF-beta/Smad signaling pathway - cell viability counter screen (AID 1346829; active = well fitted curve in the direction sought with a large enough effect in the repeat runs; an effect the other way counts as inactive or inconclusive; also: top concentration of the series differs between compounds; nearly all actives have a fitted effect of over 45% in size)
Summary of the method: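 After overnight seating at 37 C and 5% CO2, reporter cells got compounds for 5 hr and FRET substrate for 2 hr; cell viability then came from CellTiter-Glo luminescence.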

[19] = qHTS assay to identify small molecule agonists of the TGF-beta/Smad signaling pathway (AID 1346859; active = well fitted activation curve with a large enough effect in the signal ratio in the repeat runs, not every such curve was filed as active; the % refers to the signal ratio; also: series mostly up to about 77 µM)
Summary of the method: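 Smad-responsive beta-lactamase reporter cells (HEK 293T) received compounds from DMSO stocks after overnight attachment, were incubated 5 hr, then treated 2 hr with FRET substrate before dual-emission fluorescence measurement (405 nm excitation).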

[20] = target: Thyrotropin-releasing hormone receptor (Homo sapiens) (UniProt P34981); experiment: qHTS assay to identify small molecule antagonists of the thyrotropin-releasing hormone receptor (TRHR) signaling pathway (AID 1346877; active = well fitted inhibition curve with a large enough effect in the repeat runs, not every such curve was filed as active; also: series mostly up to about 51 µM)
Sequence of Thyrotropin-releasing hormone receptor (Homo sapiens) (P34981 whole entry, looked up): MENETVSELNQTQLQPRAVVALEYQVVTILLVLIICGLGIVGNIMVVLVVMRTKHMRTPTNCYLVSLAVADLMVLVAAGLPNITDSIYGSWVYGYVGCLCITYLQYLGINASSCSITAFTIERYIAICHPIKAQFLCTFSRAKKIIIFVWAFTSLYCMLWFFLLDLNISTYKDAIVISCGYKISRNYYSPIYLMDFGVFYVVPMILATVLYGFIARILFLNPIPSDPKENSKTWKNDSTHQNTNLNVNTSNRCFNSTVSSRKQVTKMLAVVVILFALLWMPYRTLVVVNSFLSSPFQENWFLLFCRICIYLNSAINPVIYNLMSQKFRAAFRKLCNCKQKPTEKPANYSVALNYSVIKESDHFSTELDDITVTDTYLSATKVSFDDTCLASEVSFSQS
Summary of the method: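 Human TRHR in HEK293 cells; inhibition of the intracellular calcium rise triggered by 1 nM TRH was followed by fluorescence over 3 min. Compounds were run at 15 concentrations, three replicates each.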

Measured: Potency

CCC(=O)OC
inactive: all assays above

CC1=C(CC=O)C(C)(C)CCC1
not listed: [7] | [9]
inactive: all other assays above

CC=C(Cl)Cl
not listed: [7]
inactive: all other assays above

CCN(CC)CCNC(=O)COc1ccc(OC)cc1
not listed: [7] | [8] | [10] | [11] | [13] | [14]
inactive: all other assays above

C=C1C[C@@]23CC[C@H]4[C@@](C)(CCC[C@@]4(C)C(=O)O[C@@H]4O[C@H](CO)[C@@H](O)[C@H](O)[C@H]4O)[C@@H]2CC[C@]1(O[C@@H]1O[C@H](CO)[C@@H](O)[C@H](O[C@@H]2O[C@H](CO)[C@@H](O)[C@H](O)[C@H]2O)[C@H]1O[C@@H]1O[C@H](CO)[C@@H](O)[C@H](O)[C@H]1O)C3
not listed: [14]
inactive: all other assays above

CC(C)(C)C(=O)C(=O)O
not listed: [7] | [8] | [10] | [11]
inactive: all other assays above

OC(CCN1CCCC1)(c1ccccc1)C1CCCCC1 (stereo unspecified)
active: [2] 8.41 µM
not listed: [9] | [11] | [13] | [14]
inactive: all other assays above

c1ccc2c(c1)CCc1ccccc1N2
not listed: [7] | [9] | [14] | [18]
inactive: all other assays above

CCCCC(CC)CN (stereo unspecified)
not listed: [13]
inactive: all other assays above

Cc1ccc(C(C)(C)O)cc1
not listed: [7] | [12] | [14] | [17]
inactive: all other assays above

Oc1cccc(O)c1O
active: [2] 15.2 µM | [12] 68 µM
not listed: [7] | [8]
inactive: all other assays above

CCCC(=O)C(=O)O
not listed: [7] | [14]
inactive: all other assays above

Cc1cc(C)c(N)cc1C
not listed: [7] | [20]
inactive: all other assays above

CC(=O)OCC(=O)NCCCOc1cccc(CN2CCCCC2)c1
not listed: [9] | [15] | [20]
inactive: all other assays above

COc1ncnc(NS(=O)(=O)c2ccc(N)cc2)c1OC
not listed: [7] | [10] | [11] | [16]
inactive: all other assays above

CC(C)(C)CC(=O)OCC(=O)[C@@]1(O)CC[C@H]2[C@@H]3CCC4=CC(=O)C=C[C@]4(C)[C@H]3[C@@H](O)C[C@@]21C
active: [2] 6.68 µM | [4] 26.6 µM | [6] 8.41 µM | [14] 21.1 µM
not listed: [7] | [8] | [11] | [15] | [16] | [17]
inactive: all other assays above

O=C(Nc1cccc2c(=O)cc(-c3nn[nH]n3)oc12)c1ccc(OCCCCc2ccccc2)cc1
active: [6] 10.6 µM
not listed: [7] | [8] | [9] | [16] | [19]
inactive: all other assays above

CCOC(=O)OC(C)OC(=O)[C@@H]1N2C(=O)[C@@H](NC(=O)[C@H](N)c3ccccc3)[C@H]2SC1(C)C (stereo partly specified)
not listed: [7] | [9] | [12]
inactive: all other assays above

CC1(C)O[C@@H]2C[C@H]3[C@@H]4C[C@H](F)C5=CC(=O)C=C[C@]5(C)[C@H]4[C@@H](O)C[C@]3(C)[C@]2(C(=O)CO)O1
active: [13] 0.0119 µM
not listed: [7] | [17] | [19] | [20]
inactive: all other assays above

Cc1cscn1
not listed: [13] | [20]
inactive: all other assays above

O=C(/C=C/c1ccccc1)OCCc1ccccc1
active: [9] 3.44 µM | [11] 68.6 µM
not listed: [17]
inactive: all other assays above

Cc1ccc(CO)cc1
active: [13] 17.4 µM
not listed: [7] | [12] | [14] | [16] | [18]
inactive: all other assays above

COc1cc(C(=O)NCCCCCC(=O)O)cc(OC)c1OC
not listed: [7]
inactive: all other assays above

C=C1CCC2CC1C2(C)C (stereo unspecified)
not listed: [7] | [14] | [17]
inactive: all other assays above

CN(C)CCN1C(=O)c2ccccc2N(C)c2ccccc21
not listed: [7] | [12] | [13]
inactive: all other assays above

CCC1(CO)COCOC1
not listed: [7] | [8] | [13] | [14] | [15]
inactive: all other assays above

O=C(O)C[C@H](NC(=O)OCc1ccccc1)C(=O)O
not listed: [7] | [8]
inactive: all other assays above

CC(=O)Nc1cc(S(=O)(=O)O)cc2cc(S(=O)(=O)O)c(N=Nc3ccccc3)c(O)c12
active: [5] 27.3 µM | [12] 17.2 µM
not listed: [7] | [10] | [11] | [13] | [17]
inactive: all other assays above

Cc1[nH]cnc1CN1CCc2c(c3ccccc3n2C)C1=O
not listed: [7] | [9] | [13] | [14] | [20]
inactive: all other assays above

CC(O)c1ccccc1 (stereo unspecified)
not listed: [7] | [8] | [17]
inactive: all other assays above

CC(C)=CCC/C(C)=C/CC/C(C)=C/CCC(=O)OC/C=C(\C)CCC=C(C)C
not listed: [7] | [12] | [17] | [18]
inactive: all other assays above

O=C1NCCN1CCO
not listed: [7] | [9] | [10] | [11] | [14] | [18] | [20]
inactive: all other assays above
